This passage reports phenotypically active results from the supplement of paper PMC7411054.

Counter-ions that a name gives are not always drawn. Unmarked numbers belong to inactive results.

One test concerns A549-TP53BP1-CLTA. The test can be described thus: phenotypically active (imaging signature differs from DMSO and reproducible) at any of 0.3-9 uM (binary (1 = active, 0 = inactive)); higher = active. The note with it: treatment time: 24 h. The gist of the method:
(§1)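 Fifteen gene-edited A549, HepG2 and WPMY1 reporter lines (BFP segmentation plus GFP and RFP/FusionRed markers) were treated at 0.3, 1, 3 or 9 µM for 24 h, four wells each, then imaged live. Live-cell features per well were normalised to DMSO control wells. Deviation required ≥3 of 4 wells beyond the 95th percentile of DMSO Euclidean distances, and reproducibility required median replicate Pearson correlation above the 95th percentile of non-replicates. Phenotypic activity needed both criteria.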
As for `O=c1cc(-c2ccccc2)oc2cc(O)cc(O)c12` [Chrysin], the phenotypically active is 0.
As for `COc1cc2nccc(Oc3ccc(NC(=O)C4(C(=O)Nc5ccc(F)cc5)CC4)cc3)c2cc1OC`, the phenotypically active is 0.
The same measure, in the same setting: the same measure for `CC(C)c1nc(CN(C)C(=O)N[C@H](C(=O)N[C@@H](Cc2ccccc2)C[C@H](O)[C@H](Cc2ccccc2)NC(=O)OCc2cncs2)C(C)C)cs1` [ritonavir]: 0.
As for `CC[C@H](CO)Nc1nc(Nc2cccc(-c3ccccn3)c2)c2ncn(C(C)C)c2n1` [(R)-DRF053 dihydrochloride], the phenotypically active is 0.
For the molecule `CN1c2ccc([N+](=O)[O-])cc2N=C(c2ccc(C(=O)O)cc2)c2cc3c(cc21)C(C)(C)CCC3(C)C`, the phenotypically active is 0.
Same read-out and setting: the same measure for `COc1ccc(CCc2nc3cc(-c4c(C)noc4C)ccc3n2C[C@H](C)N2CCOCC2)cc1Cl`: 0; for `CCOC(=O)c1c2c3c(cccc3[nH]c1=O)C(=O)c1ccccc1-2`: 0; for `CCN1/C(=C/C(C)=O)Sc2ccc(O)cc21`: 1 (active).
On to `CC(C)(C)n1nc(-c2ccc(Cl)cc2)c2c(N)ncnc21`, for which the phenotypically active was 0.
Still for that read-out and setting: for `O=S(=O)(c1cccc2cnccc12)N1CCNCC1` the value was 1 (active); for `CC(C)c1c(C(=O)Nc2ccccc2)c(-c2ccccc2)c(-c2ccc(F)cc2)n1CC[C@@H](O)C[C@@H](O)CC(=O)O` [atorvastatin], 0.

A further test deals with A549-TUBA1B-RELA. The test is described as above. The note with it: treatment time: 24 h. The gist of the method:
as §1
In the case of `O=C(CCCCCCC(=O)Nc1ccc([C@H]2O[C@@H](CSc3nc(-c4ccccc4)c(-c4ccccc4)o3)C[C@@H](c3ccc(CO)cc3)O2)cc1)NO` [Tubacin], the phenotypically active was 0.
The same measure, in the same setting: for `CC1CNCCN1S(=O)(=O)c1cccc2cnccc12` (stereo not drawn) [H-7 dihydrochloride] the value was 0.
Same read-out and setting: the same measure for `COc1cc(OC)c2c(=O)[nH]c(-c3cc(C)c(OCCO)c(C)c3)nc2c1` [apabetalone]: 0; for `CC1(CN2CCC(n3c(=O)[nH]c4ccccc43)CC2)OCc2ccccc2-n2cccc21` (stereo not drawn): 1 (active).
On the same count and under the same terms, for `N#Cc1ccc2ncnc(NCCc3ccccc3)c2c1` [Senexin A] the value was 0; for `Nc1ccc(N=Nc2ccccc2)c(N)n1` [phenazopyridine], 0.
For `O=C(CCCCCCC(=O)NO)NO`, the phenotypically active is 0.
Same read-out and setting: the same measure for `CC(C)(C)c1ccc(C(O)CCCN2CCC(C(O)(c3ccccc3)c3ccccc3)CC2)cc1` (stereo not drawn) [terfenadine]: 0; for `COc1ccccc1C(=O)Nc1cc2c(cc1N1CCCC1)n(C)c(=O)n2C`: 0.
Same read-out and setting: the same measure for `CCC(=O)N1CCOc2c(cc(-c3ccc(OC)c(OC)c3)cc2OC[C@H]2CCCN(C)C2)C1`: 1 (active); for `CCc1nc(-c2cccc(C)c2)c(-c2ccnc(NC(=O)c3ccccc3)c2)s1`: 0.
As to `Cc1ccc(S(=O)(=O)n2c(N)nc3ccccc32)cc1`, the phenotypically active is 0.
Take `Cc1ccc(NC(=O)c2cccc(C(C)(C)C#N)c2)cc1Nc1ccc2ncn(C)c(=O)c2c1`: the phenotypically active was 1 (active).
Same read-out and setting: the same measure for `Cn1cc(-c2cnc3ccc4ccc(CS(=O)(=O)NCc5ccccn5)cc4c(=O)c3c2)cn1`: 1 (active).
Same read-out and setting: for `O=C1c2c(O)cccc2Cc2cccc(O)c21` [anthralin] the value was 0; for `COc1cc2c(cc1OC)-c1c/c(=N/c3c(C)cc(C)cc3C)n(C)c(=O)n1CC2` [Trequinsin hydrochloride], 0.
The same measure, in the same setting: for `O=C(Nc1ccncc1)c1cc([N+](=O)[O-])ccc1Cl` the value was 1 (active); for `Nc1ncnc2c1c(-c1ccc(Oc3ccccc3)cc1)nn2C1CCCC1`, 1 (active).
As to `O=C(Nc1ccc(CN2CCOCC2)cc1)c1ccc(-c2cccc(Cl)c2)o1`, the phenotypically active was 1 (active).
For the molecule `O=C(/C=C/c1ccc2ccccc2n1)c1ccncc1`, the phenotypically active is 1 (active).
Still for that read-out and setting: for `CNCC[C@H](Oc1cccc2ccccc12)c1cccs1` [duloxetine] the value was 1 (active); for `CNC(=O)c1cc(Oc2ccc(NC(=O)Nc3ccc(Cl)c(C(F)(F)F)c3)c(F)c2)ccn1` [regorafenib], 0; for `NC(=O)[C@@H](CCC(F)(F)F)N(Cc1ccc(-c2ncon2)cc1F)S(=O)(=O)c1ccc(Cl)cc1` [avagacestat], 0.
As to `CCC(C)(C)C(=O)O[C@H]1C[C@@H](C)C=C2C=C[C@H](C)[C@H](CC[C@@H]3C[C@@H](O)CC(=O)O3)[C@H]21` [Simvastatin], the phenotypically active is 0.
The same measure, in the same setting: for `Nc1cc(N)c(N)cc1N` [FAK Inhibitor 14] the value was 1 (active).
Same read-out and setting: the same measure for `Cc1ccc(S(=O)(=O)c2ccc([N+](=O)[O-])o2)cc1`: 0; for `Fc1ccccc1Nc1nc2nonc2nc1Nc1ccccc1F`: 1 (active).
